# Source: PubChem BioAssay (NCI)
# This is part of a sample that, as a whole, favours compounds with a hit. Of some 79,000 tested, about 15% had one in any assay. Unmarked numbers belong to inactive results. Activity calls are given as the source filed them. Rule as the data show it: active = growth inhibition above about 70%; inactive = the rest.
# Experiment: NCI Yeast Anticancer Drug Screen. Data for the rad52 strain (AID 147);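 also: 0% = growth of vehicle-treated control cultures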
# Settings: S. cerevisiae rad52 mutant growth inhibition, stronger effect = higher value
# Protocol: Growth inhibition of yeast strains with defined genetic alterations is measured as a screen for potential anti-cancer activity. Selected strains with alterations in DNA damage repair or cell cycle control were exposed to compounds and growth inhibition was measured relative to vehicle treated controls. The strain used in this assay is rad52
Compound,growth inhibition (at 1.2 µM) [%],growth inhibition (at 3.7 µM),growth inhibition (at 11.0 µM),growth inhibition (at 33.0 µM),growth inhibition (at 100.0 µM)
OC(CCNCc1ccccc1)c1ccc2ccccc2c1 (stereo not given),15,42%,69%,87% (active),90% (active)
CCOC(=O)CC1(C(=O)OCC)c2[nH]c3ccccc3c2CCN1Cc1ccccc1 (stereo not given),-1,0%,1%,7%,45%
Cc1cccc(/C=N/NC(=S)N2CCCC2)n1,-25,-26%,27%,94% (active),96% (active)
CCOC(=O)/C(=C\c1ccc(C#N)cc1)C(C)=O,-40,-32%,-4%,86% (active),99% (active)
Cc1ccc(N=Nc2ccc(O)c(=O)cc2)cc1,-11,1%,54%,89% (active),93% (active)
COc1cc2cc3c4cc(OC)c(OC)cc4cc[n+]3c(C)c2cc1OC,-21,-21%,-16%,-20%,-13%
CC(C)(C)C1=CC(=CC=C2C=CN(CCCCCCCCCCCO)C=C2)C=C(C(C)(C)C)C1=O,-1,95% (active),99% (active),98% (active),98% (active)
Cc1nc2ccc(N=NN(C)C)cc2[nH]1,11,8%,3%,72% (active),97% (active)
